# Source: PubChem BioAssay
# Potency and affinity values are given separately. Values without a mark were called inactive. Activity calls are given as the source filed them. The rule behind the calls is not given here.
# Test: A2780 ovarian cancer cell cytotoxicity, dose response, cytotoxicity control, plate reader, dry powder samples (AID 743046);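 note: 0% = neutral control wells and -100% = cytotoxic reference compound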
# Conditions: series mostly up to 35 µM; activity change, negative = cytotoxicity: at the top concentration
Compound,"activity change, negative = cytotoxicity",outcome
C[C@@H]1CN([C@@H](C)CO)C(=O)Cc2cc(N(C)C)ccc2O[C@H]1CN(C)Cc1ccc(Oc2ccccc2)cc1,0.302%,
C[C@H](CO)N1C[C@H](C)[C@H](CN(C)Cc2ccc3c(c2)OCO3)Oc2ccc(NC(=O)Nc3cccc4ccccc34)cc2C1=O,0.976%,
COc1ccccc1C#Cc1ccc2c(c1)O[C@H](CN(C)Cc1cccnc1)[C@H](C)CN([C@H](C)CO)S2(=O)=O,-8.93%,
C[C@@H]1CCCCO[C@H](CN(C)Cc2ccc(C(F)(F)F)cc2)[C@H](C)CN([C@H](C)CO)C(=O)c2cc(NS(=O)(=O)c3ccc(F)cc3)ccc2O1,15.8%,
CN1c2ccc(-c3ccc(C#N)cc3)cc2[C@@H]2[C@@H](CCN2C(=O)NC2CCCCC2)[C@@H]1CO,25.9%,
Cc1ccc(S(=O)(=O)Nc2ccc3c(c2)C(=O)N([C@@H](C)CO)C[C@H](C)[C@H](CN(C)Cc2ccc(C(F)(F)F)cc2)OCCCC[C@@H](C)O3)cc1,11.9%,
Cc1ccc(S(=O)(=O)N(C)C[C@H]2Oc3ccc(NC(=O)Nc4ccc(C(F)(F)F)cc4)cc3CC(=O)N([C@@H](C)CO)C[C@H]2C)cc1,12.8%,
CCCN(C)C[C@H]1OCCCC[C@@H](C)Oc2ccc(NC(=O)c3ccccc3)cc2C(=O)N([C@H](C)CO)C[C@H]1C,26.7%,
C[C@@H]1CCCCO[C@H](CN(C)Cc2ccc(Cl)c(Cl)c2)[C@@H](C)CN([C@@H](C)CO)C(=O)c2cc(NS(=O)(=O)c3ccc(Cl)cc3)ccc2O1,-1.46%,
C[C@@H]1CN([C@H](C)CO)C(=O)c2c(c3ccccc3n2C)-c2ccccc2CO[C@H]1CN(C)C(=O)Nc1cccc(C(F)(F)F)c1,19.3%,
C[C@@H]1CCCCO[C@H](CN(C)Cc2ccc(Cl)c(Cl)c2)[C@H](C)CN([C@@H](C)CO)C(=O)c2cc(NC(=O)Nc3ccc(F)cc3)ccc2O1,8.18%,
C[C@H](CO)N1C[C@H](C)[C@H](CN(C)Cc2ccc(Cl)c(Cl)c2)Oc2c(NS(=O)(=O)c3ccc(Cl)cc3)cccc2C1=O,21.6%,
Cc1ccc(S(=O)(=O)Nc2ccc3c(c2)C(=O)N([C@H](C)CO)C[C@@H](C)[C@H](CN(C)S(=O)(=O)c2ccc(Cl)cc2)OCCCC[C@H](C)O3)cc1,-2.68%,
C[C@@H]1CN([C@H](C)CO)C(=O)c2cc(NC(=O)Nc3ccc(C(F)(F)F)cc3)ccc2O[C@@H](C)CCCCO[C@H]1CN(C)C(=O)Nc1ccc(F)cc1,15.8%,
Cc1ccc(S(=O)(=O)Nc2ccc3c(c2)C(=O)N([C@@H](C)CO)C[C@H](C)[C@@H](CN(C)C(=O)Nc2ccc(C(F)(F)F)cc2)OCCCC[C@H](C)O3)cc1,30.8%,
Cc1cccc(-c2ccc([C@H]3[C@H](CO)N4CCCCN(S(=O)(=O)c5ccccc5C)C[C@@H]34)cc2)c1,12.4%,
C[C@@H]1CN([C@H](C)CO)C(=O)c2cc(NC(=O)Nc3ccc(F)cc3)ccc2O[C@@H](C)CCCCO[C@H]1CN(C)Cc1ccc(Cl)c(Cl)c1,-15.5%,
O=C(Nc1cccc(F)c1)N1CCCCN2[C@@H](CO)[C@@H](c3ccc(-c4ccncc4)cc3)[C@@H]2C1,0.833%,
C[C@@H]1CCCCO[C@H](CN(C)C)[C@H](C)CN([C@H](C)CO)C(=O)c2cc(NC(=O)Nc3cccc4ccccc34)ccc2O1,-2.77%,
C[C@@H]1CN([C@@H](C)CO)C(=O)c2cc(NC(=O)c3ccccc3)ccc2O[C@@H](C)CCCCO[C@H]1CN(C)Cc1ccc(C(F)(F)F)cc1,-32.6%,

Compound,"activity change, negative = cytotoxicity",outcome
C[C@@H]1CCCCO[C@H](CN(C)Cc2ccc(C(F)(F)F)cc2)[C@@H](C)CN([C@@H](C)CO)C(=O)c2cc(NS(=O)(=O)c3ccccc3)ccc2O1,9.55%,
O=C(Nc1ccc(C(F)(F)F)cc1)N1C[C@@H]2N[C@H](C1)C2c1ccc(-c2ccccc2)cc1 (some centres undefined),,inactive
O=C(C[C@@H]1CC[C@H]2[C@@H](COC[C@@H](O)CN2Cc2cccc(C(F)(F)F)c2)O1)NCc1ccc(F)cc1,-12.2%,
C[C@@H]1CN([C@H](C)CO)C(=O)c2cc(NC(=O)Nc3ccc(F)cc3)ccc2O[C@@H](C)CCCCO[C@H]1CN(C)C(=O)Nc1ccc(F)cc1,1.52%,
O=S(=O)(c1ccc(F)cc1)N1C[C@H]2[C@@H](c3ccccc31)[C@H](CO)N2Cc1ccccc1Cl,17%,
C[C@@H]1CN([C@@H](C)CO)S(=O)(=O)c2ccc(C#C[C@@H](C)O)cc2O[C@@H]1CN(C)Cc1ccc(-c2ccccc2)cc1,2.12%,
C[C@H]1CN([C@@H](C)CO)C(=O)CCCn2nncc2CO[C@@H]1CN(C)C(=O)Nc1ccc(-c2cccs2)cc1,-14.4%,
Cc1ccc(S(=O)(=O)Nc2cccc3c2O[C@@H](CN(C)C(=O)Nc2ccc(C(F)(F)F)cc2)[C@@H](C)CN([C@H](C)CO)C3=O)cc1,11%,
COc1ccc(CN2[C@H](CO)[C@H]3c4ccccc4NC[C@H]32)cc1,26%,
CCCN1[C@H](C(=O)N2CCOCC2)[C@@H](CO)[C@@H]2Cn3c(ccc(/C=C/c4ccccc4)c3=O)[C@@H]21,18.2%,
O=C(C[C@@H]1C[C@H]2c3cc(NC(=O)C4CCOCC4)ccc3O[C@H]2[C@H](CO)O1)NCc1ccc(Oc2ccccc2)cc1,-10.1%,
C[C@@H]1CN([C@H](C)CO)C(=O)c2cc(NC(=O)c3ccncc3)ccc2O[C@@H](C)CCCCO[C@H]1CN(C)Cc1ccc(C(F)(F)F)cc1,14.7%,
Cc1cccc(-c2ccc([C@H]3[C@@H](CO)N4CCCCN(S(=O)(=O)c5cccc(C)c5)C[C@@H]34)cc2)c1,-24.1%,
C[C@@H]1CN([C@H](C)CO)C(=O)c2cc(NS(=O)(=O)c3ccc(F)cc3)ccc2O[C@@H]1CN(C)Cc1ccc(C(F)(F)F)cc1,-7.17%,
C[C@@H]1CN([C@H](C)CO)C(=O)c2c(c3ccccc3n2C)-c2ccccc2CO[C@@H]1CN(C)S(=O)(=O)c1ccc(C(F)(F)F)cc1,-2.63%,
C[C@@H]1CCCCO[C@@H](CN(C)S(=O)(=O)c2ccc(Cl)cc2)[C@H](C)CN([C@@H](C)CO)C(=O)c2cc(NS(=O)(=O)c3ccc(Cl)cc3)ccc2O1,-4.82%,
C[C@H](CO)N1C[C@H](C)[C@H](CN(C)S(=O)(=O)c2cccs2)OCCCC[C@H](C)Oc2ccc(NC(=O)NC3CCCCC3)cc2C1=O,11.9%,
Cc1ccc(S(=O)(=O)Nc2ccc3c(c2)C(=O)N([C@@H](C)CO)C[C@H](C)[C@@H](CN(C)Cc2ccc(Cl)c(Cl)c2)OCCCC[C@@H](C)O3)cc1,10.1%,
C[C@@H]1CCCCO[C@@H](CN(C)Cc2ccc(Cl)c(Cl)c2)[C@H](C)CN([C@H](C)CO)C(=O)c2cc(NS(=O)(=O)c3ccc(F)cc3)ccc2O1,-3.15%,
